# Assay outcomes deposited in PubChem BioAssay by National Center for Advancing Translational Sciences (NCATS).
# MBNL1 CUG block: MBNL1-poly(CUG) RNA binding inhibition; Q9NR56; TR-FRET MBNL1-His/biotin-(CUG)12 binding, 665/545 ratio; Potency, µM (top dose mostly 57.5 µM), without a hit: at the top dose activity change, negative = inhibition, hits mostly inhibitors; actives 0.036% (n = 280,000); active = well fitted inhibition curve with a large enough effect in the signal ratio, with a control signal flat, not every such curve was filed as active; inconclusive = small, poorly fitted or top-dose-only effect, or effect the other way, or a change in a side signal; inactive = no such curve, though single readings can be large or run the other way; the % refers to the signal ratio; note: potency is the fitted concentration of half-maximal effect; % is set by controls: 0 for no effect and ±100 for the full control effect
#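 Inhibition of protein-RNA binding appears as loss of TR-FRET between terbium anti-His antibody on MBNL1-His and streptavidin-XL665 on biotin-(CUG)12. Activity is normalized to buffer-only and uninhibited-complex controls.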
# KCNH2 WT inh: blocks the wildtype human KCNH2 potassium channel | actives 0.37% (n = 340,000) | AID 720551 | activity change, % at 1.84 µM | U2OS, BacMam KCNH2, thallium flux FluxOr; hits give low values;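 active = maximum activity change below -70%; inconclusive = maximum activity change between -70% and -50%; inactive = maximum activity change above -50%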; note: % is set by controls: 0 for no effect and ±100 for the full control effect
# Target sequence (Q12809 whole entry, looked up): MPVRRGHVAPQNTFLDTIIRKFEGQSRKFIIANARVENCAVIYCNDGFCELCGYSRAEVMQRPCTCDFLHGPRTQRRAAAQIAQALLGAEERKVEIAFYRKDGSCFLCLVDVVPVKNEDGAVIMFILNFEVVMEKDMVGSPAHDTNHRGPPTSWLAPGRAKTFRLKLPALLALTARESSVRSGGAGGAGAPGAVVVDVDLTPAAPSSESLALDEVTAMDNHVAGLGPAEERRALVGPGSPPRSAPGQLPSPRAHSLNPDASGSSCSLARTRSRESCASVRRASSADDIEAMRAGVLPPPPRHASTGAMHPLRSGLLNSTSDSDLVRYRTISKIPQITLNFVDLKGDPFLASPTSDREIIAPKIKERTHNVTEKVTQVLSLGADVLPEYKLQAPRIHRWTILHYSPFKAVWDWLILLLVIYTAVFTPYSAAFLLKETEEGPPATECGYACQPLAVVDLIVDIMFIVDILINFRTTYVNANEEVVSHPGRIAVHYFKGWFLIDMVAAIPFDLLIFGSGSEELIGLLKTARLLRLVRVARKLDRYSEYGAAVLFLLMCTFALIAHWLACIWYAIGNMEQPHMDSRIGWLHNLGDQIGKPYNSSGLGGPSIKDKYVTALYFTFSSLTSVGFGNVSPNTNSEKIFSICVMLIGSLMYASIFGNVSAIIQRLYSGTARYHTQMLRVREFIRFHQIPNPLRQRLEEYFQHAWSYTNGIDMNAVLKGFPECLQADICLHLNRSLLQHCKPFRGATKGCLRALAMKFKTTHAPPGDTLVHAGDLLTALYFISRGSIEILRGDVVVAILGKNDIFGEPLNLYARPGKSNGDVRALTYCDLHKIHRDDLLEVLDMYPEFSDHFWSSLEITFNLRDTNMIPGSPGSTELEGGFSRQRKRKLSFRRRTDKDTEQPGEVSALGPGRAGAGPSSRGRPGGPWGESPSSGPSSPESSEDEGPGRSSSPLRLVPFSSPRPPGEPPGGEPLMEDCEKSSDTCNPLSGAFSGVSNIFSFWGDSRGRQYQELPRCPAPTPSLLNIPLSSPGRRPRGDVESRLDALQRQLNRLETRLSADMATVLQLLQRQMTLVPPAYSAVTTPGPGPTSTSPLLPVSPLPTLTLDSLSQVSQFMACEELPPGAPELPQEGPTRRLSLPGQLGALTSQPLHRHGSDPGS
#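 U2OS cells transduced with wild-type KCNH2 virus are loaded with FluxOr dye for 45 min, and thallium flux is measured in kinetic reads before and after stimulation buffer. Rate constants are normalized to DMSO controls.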
# VDR inhibitor: inhibitors of human vitamin D receptor. P11473. VDR-SRC2-3 peptide fluorescence polarization, 2 h. Potency, µM, for inactives: max response, negative = inhibition, most hits filed as inhibitors. actives 0.93% (n = 400,000). AID 504847; note: potency is the fitted concentration of half-maximal effect; % is set by controls: 0 for no effect and ±100 for the full control effect
#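 Two reagent solutions held at 4 deg C in the dark were dispensed, compounds pinned at 23 nl, and the mixture incubated 2 h at room temperature. Read-out: fluorescence polarization of VDR–SRC2-3 peptide binding.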
# KCNH2 3.1 block: KCNH2 3.1 (human) potassium channel inhibition. U2OS KCNH2 3.1, thallium flux FluxOr; hits give low values. activity change, % (tested at about 1.8 µM). actives 0.95% (n = 340,000). AID 720553;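 active = maximum activity change below -70%; inconclusive = maximum activity change from -70% to -50%; inactive = maximum activity change above -50%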;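 note: thallium influx rate constant from kinetic fluorescence after stimulation buffer; % is set by controls: 0 for no effect and ±100 for the full control effect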
#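 FluxOr-based Tl+ influx in U2OS cells transduced with KCNH2 3.1 virus; rate constants normalized to DMSO controls.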
# PLK1 PBD inh: blocks phosphopeptide binding to human PLK1 polo-box domain. AID 720504. actives 2.8% (n = 360,000). Plk1 PBD binding of FITC phosphopeptide, fluorescence polarization. Potency, µM, without a hit: max response, negative = inhibition, usual class: inhibitors; note: potency is the fitted concentration of half-maximal effect; series mostly up to about 57 µM; % is set by controls: 0 for no effect and ±100 for the full control effect; nearly all actives have a fitted effect of over 65% in size
# CBFb RUNX1 block: CBF-beta/RUNX1 interaction disruption. Potency, µM (doses to about 59.8 µM), inactives show top-dose activity, negative = inhibition, most hits filed as inhibitors. Q01196+Q13951. AID 1477. AlphaScreen CBFb-His/RUNX1-biotin binding, biochemical. 230,000 tested, under 10 active; note: % of control where 0% means no effect
#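 CBF-beta (His) and RUNX1 (biotin), 30 nM each; 20 min preassociation; + compound, 15 min; + beads 50 ng each (Ni, streptavidin), 90 min; RT; AlphaScreen read.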
# The depositor's hits bear a star; ? = inconclusive; · = no result given; ! = a repeat was not active; [ ] = another dose, or the depositor's remark. Compounds with a hit are over-represented: about 3.8% of the library has one in this group of screens. Unless noted, calls come from the whole dose curve; as a rule, active = well fitted curve in the direction sought with a large enough effect; inconclusive = small, poorly fitted or top-dose-only effect, or another doubt; inactive = no such curve, though single readings can be large; an effect the other way counts as inactive or inconclusive.
SMILES,MBNL1 CUG block,KCNH2 WT inh,VDR inhibitor,KCNH2 3.1 block,PLK1 PBD inh,CBFb RUNX1 block
CCNS(=O)(=O)c1ccc(Br)c(OC)c1,1%,-29,-14%,-93*,-1%,2%
COC(=O)C1=C(C(=O)OC)[C@@H]2N(C)c3ccc(OC)cc3[C@@]23C[C@@H](C(=O)OC)N(S(=O)(=O)c2ccc4c(c2)OCCN4C)C3=N1,·,·,·,·,·,-2%[13.1 µM]
Nc1cc(=O)[nH]c(SCC(=O)Nc2cc([N+](=O)[O-])ccc2Cl)n1,?,-3,-15%,7,21µM*,-5%
CNC(=O)c1cc(Cl)c(OC)c(OC)c1,?,-27,-32%,-3,27µM*,1%
Cc1ccc2nc(NC(=O)C3CCCN(S(=O)(=O)c4cnc[nH]4)C3)sc2c1 (stereo unspecified),-12%,1,-9%,25,-25%,-5%
CCOc1ccc(NC(=O)c2cnn(-c3ccc(C)c(C)c3)c2C2CCN(C(=O)OC(C)(C)C)CC2)cc1,·,·,-8%,·,·,·
COc1cccc(Cn2nnc(C(=O)Nc3cc(C)ccc3OC)c2N)c1,-15%,-5,?,3,27µM*,1%
Cc1ccc(C)c(Cn2c(SCC(=O)N(C)Cc3ccccc3)nc3ccccc32)c1,·,·,5%,·,·,·
COc1cc(-c2nc3ccccn3c2Nc2ccccc2C)ccc1O,·,·,-14%,·,·,·
CC1CCN(C(=O)C(C)NCc2ccc(F)cc2)CC1 (stereo unspecified),-1%,-4,?,1,17µM*,·
CC(=O)NCc1ccc(C(=O)CCl)cc1,-2%,-16,-3%,4,4.2µM*,3%
CCN(CC)CCn1c(SCC(=O)Nc2ccc3c(c2)CCC3)nc2ccccc2c1=O,·,-9,?,-87*,-3%,·
Cc1cc(C)nc(SCC(=O)NC2=NN=C(c3ccc(Br)cc3)CS2)n1,9%,27,45µM*,-23,-18%,-22%
COc1cc(OC)c(NC(=O)C2=C(C)C(=O)OC23CCCCC3)cc1Cl,·,·,-11%,·,·,·
COc1ccc(NC(=O)Cn2c(=O)n(Cc3nc(-c4ccccc4)no3)c(=O)c3ccccc32)cc1Cl,·,·,5%,·,·,·
O=C(OCc1ccc([N+](=O)[O-])cc1)c1cc(S(=O)(=O)N2CCCCC2)ccc1N1CCOCC1,·,-93*,-7%,-80*,0%,·
COc1ccc(C(=O)NCc2ccc3c(c2)OCO3)c(OC)c1,-2%,12,?,-2,27µM*,·
COc1ccc(NC(=O)c2sc3cc(C(F)(F)F)cnc3c2-c2cccs2)cc1,?,9,-18%,-92*,2%,-1%
COc1ccc(/C=C/C(=O)Nc2cc(C)on2)cc1,-3%,2,?,-5,30µM*,-2%
CCCCCCCCCCCCCCCCCC(=O)NCC(COP(=O)([O-])OCC[N+](C)(C)C)OCC (stereo unspecified),·,·,-8%,·,·,16%
O=C(O)c1ccc(N2C(=O)c3cccc4c(C(=O)O)ccc(c34)C2=O)cc1,?,9,29%,-22,0%,?
Nc1nc2cc(S(=O)(=O)N3CCOCC3)ccc2o1,·,-4,40µM*,-3,5.3µM*,·
Cc1ccc(S(=O)(=O)N2CCN(c3nc(-c4ccc(CN5CCNCC5)s4)nc4ccccc34)CC2)cc1,·,·,-21%,·,·,·
CN(CC(=O)Nc1ccc(N2CCOCC2)cc1)CC(=O)Nc1ccc(N2CCOCC2)cc1,-10%,-30,-4%,6,-14%,-25%
CCC1=NC(c2ccc(OC)cc2)N(O)C1(C)C (stereo unspecified),15%,14,8%,15,-1%,-5%
SMILES,MBNL1 CUG block,KCNH2 WT inh,VDR inhibitor,KCNH2 3.1 block,PLK1 PBD inh,CBFb RUNX1 block
COc1ccc(NC(=O)C2CCN(C(=O)[C@@H]3Cc4ccccc4CN3)CC2)cc1,5%,16,-11%,-114*,-4%,·
CC(CC(C)(C)C)CP(=O)(O)CC(C)CC(C)(C)C (stereo unspecified),·,·,?,·,·,4%
Cc1ccc(NC(=O)C2(c3ccccc3)CCOCC2)cc1,-3%,-4,-15%,-6,27µM*,2%
CCOC(=O)c1ccccc1NC(=O)Nc1cc2c(cc1N1CCCC1)n(C)c(=O)n2C,·,·,-6%,·,·,·
CCOC(=O)C1(Cc2cccc(Cl)c2)CCCN(C(=O)c2ccco2)C1 (stereo unspecified),-4%,-24,?,-6,13µM*,·
O=C(/C=C/c1cccs1)N1CCN(c2ccc(F)cc2)CC1,9%,3,10%,-33,0%,2%
Fc1ccccc1Nc1nc(N2CCOCC2)nc(N2CCOCC2)n1,-2%,3,12%,16,0%,·
CC(C)(C)c1cc(-c2n[nH]c(=S)n2-c2ccc(Cl)cc2)n[nH]1,-1%,7,?,-15,30µM*,-2%
O=C(O)c1ccccc1-c1c2cc(Br)c(=O)c(Br)c-2oc2c(Br)c(O)c(Br)cc12,·,·,35µM*,·,·,?
CCc1cccc(C)c1NC(=O)CCCn1nc(C)c2sc3ccccc3c2c1=O,·,·,15%,·,·,·
COc1ccc(OC)c(C2C(C(=O)Nc3ccc(C)cc3)=C(C)Nc3nnnn32)c1 (stereo unspecified),·,·,5%,·,·,·
O=C(CSc1nnc(-c2ccco2)c(-c2ccco2)n1)Nc1ccccc1,?,0,?,-1,19µM*,·
Cc1ccc(NC(=O)C2CCN(c3ncccn3)CC2)cc1F,·,·,-4%,·,·,·
CC(C)(C)NC(=S)NCc1ccco1,0%,-19,8%,-16,-7%,-4%
CCc1ccc(S(=O)(=O)/N=C2/C=C(Sc3ncn[nH]3)C(=O)c3ccccc32)cc1,?,11,25µM*,-3,1.5µM*,?
O=C(O[C@H]1CN2CCC1CC2)N1CCc2ccccc2[C@@H]1c1ccccc1,·,·,1%,·,·,·
CCN(c1ncnc2c1cnn2-c1cc(Cl)ccc1C)C1CCCCC1,·,·,14%,·,·,·
COc1cc([N+](=O)[O-])cc(/C=N/NC(=O)Cn2nccc2C)c1O,?,-5,?,-5,27µM*,?
COc1ccc(-c2cc(-c3ccccc3O)[nH]n2)cc1OC,-12%,-2,-6%,-1,2%,-6%
Nc1c(-c2nc(-c3ccccc3)cs2)c2ccccn2c1C(=O)c1ccc2c(c1)OCO2,·,·,-1%,·,·,·
NS(=O)(=O)c1ccc(NC(=S)NCc2ccc(Cl)cc2)cc1,0%,13,?,-10,11µM*,2%
CN1c2ccc(Cl)cc2-c2nc(SCC(=O)NCc3ccccc3)ncc2S1(=O)=O,·,·,6%,·,·,·
COc1ccc(-n2ncc3c2CC(C)(C)CC3NC(=O)c2c(C)cc(=O)oc2C)cc1 (stereo unspecified),0%,-11,?,0,24µM*,·
